This passage reports outcome and activity, negative = inhibition results from PubChem BioAssay (Tox21).

Structures are written as SMILES. Inconclusive results are not listed. Active and inactive are the calls of the source. Calls come from the whole dose curve; as a rule, active = well fitted curve in the direction sought with a large enough effect in the signal ratio in the repeat runs (not every such curve was filed as active); inconclusive = weak or mixed curves, or effect the other way; inactive = no such curve, though single readings can be large or run the other way; the % refers to the signal ratio.
% is set by controls: 0 for no effect and ±100 for the full control effect.

The target in the experiment is Estrogen receptor (Homo sapiens) (UniProt P03372). In words: qHTS assay to identify small molecule antagonists of the estrogen receptor alpha (ER-alpha) signaling pathway (AID 743069). The following applies: HEK293 ER-alpha-UAS-bla, beta-lactamase ratio, antagonist mode; series mostly up to 69.4 µM. An excerpt: National Center for Advancing Translational Sciences [NCATS]
Chain of Estrogen receptor (Homo sapiens) (P03372 whole entry, looked up): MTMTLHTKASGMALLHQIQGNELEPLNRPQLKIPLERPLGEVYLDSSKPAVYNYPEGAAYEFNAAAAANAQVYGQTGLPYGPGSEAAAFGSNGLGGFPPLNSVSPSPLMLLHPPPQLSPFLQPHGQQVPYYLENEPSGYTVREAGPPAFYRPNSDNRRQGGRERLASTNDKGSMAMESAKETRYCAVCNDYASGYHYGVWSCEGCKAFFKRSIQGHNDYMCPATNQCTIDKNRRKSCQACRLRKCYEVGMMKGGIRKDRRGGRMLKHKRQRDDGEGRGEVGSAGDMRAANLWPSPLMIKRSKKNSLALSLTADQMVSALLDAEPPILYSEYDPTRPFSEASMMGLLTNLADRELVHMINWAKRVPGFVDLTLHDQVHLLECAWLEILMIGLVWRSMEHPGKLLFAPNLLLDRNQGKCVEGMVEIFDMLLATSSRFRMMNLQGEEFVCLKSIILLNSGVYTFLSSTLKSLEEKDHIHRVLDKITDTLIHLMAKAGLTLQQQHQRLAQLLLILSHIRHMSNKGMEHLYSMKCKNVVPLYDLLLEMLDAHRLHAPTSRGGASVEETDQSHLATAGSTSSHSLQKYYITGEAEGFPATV
NIH Chemical Genomics Center [NCGC]
U.S. Environmental Protection Agency [EPA]
National Institutes of Environmental Health Sciences [NIEHS]
National Toxicology Program [NTP]
U.S. Food and Drug Administration [FDA]
Estrogen receptor (ER), a nuclear hormone receptor, plays an important role in development, metabolic homeostasis and reproduction. Two subtypes of ER, ER-alpha and ER-beta have similar expression patterns with some uniqueness in both types. Endocrine disrupting chemicals (EDCs) and their interactions with steroid hormone receptors like ER causes disruption of normal endocrine function. To identify the compounds that inhibit ER signaling, an ER-alpha-UAS-bla GripTiteTM cell line (Invitrogen, Carlsbad, CA, USA) containing a beta-lactamase reporter gene under the control of an Upstream Activator Sequence (UAS) stably integrated into HEK293 cells was used to screen the Tox21 10K compound library.
Tox21 Assay Protocol Summary:
ER-alpha-bla cells were cultured in assay medium containing 2% charcoal stripped FBS overnight in the culture flasks before the assay was performed. The cells were dispensed at 5,000 cells/5 uL of assay medium per well into black wall/clear-bottom 1536-well plates using a Multidrop Combi (ThermoFisher Scientific, Waltham, MA) dispenser. After the assay plates were incubated at a 37C and 5% CO2 for 4 hr, 23 nL of compounds dissolved in DMSO, positive controls or DMSO only was transferred to the assay plate by a Pintool station (Kalypsys, San Diego, CA), followed by addition of 1 uL of 17beta-estradiol in assay medium using a Flying Reagent Dispenser (Aurora Discovery, San Diego, CA). The plates were incubated at 37C and 5% CO2 for 18 hr. Then 1 uL of LiveBLAzerTM B/G FRET substrate was added using a Flying Reagent Dispenser, the plates were incubated at room temperature for 2 hours, and fluorescence intensity was measured by an Envision plate reader (PerkinElmer, Shelton, CT).
Background: In qHTS, concentration-response curves come from the screen itself.
For `C[Si]1(C)O[Si](C)(C)O[Si](C)(C)O[Si](C)(C)O[Si](C)(C)O1`, the outcome was inactive. On the same count and under the same terms, the result for `CCC(C)OC(C)CC` (stereo not given) reads “inactive”; that for `CC1c2ccccc2CN1NC(=O)c1ccc(Cl)c(S(N)(=O)=O)c1` (stereo not given), “inactive”. With `CN(C)CCOC(=O)C(c1ccccc1)C1(O)CCCC1` (stereo not given), the result was inactive. As to `ONc1ccccc1`, the outcome was inactive. On to `O=C1c2ccccc2C(=O)c2cc(Cl)ccc21`, for which the activity, negative = inhibition is -4.44% [at 6.71 µM] (inactive). Regarding `CC12CCC(C1)C(C)(C)C2O` (stereo not given), the outcome was inactive.

On to `c1ccc(B(c2ccccc2)c2ccccc2)cc1`, for which the result was inactive. Take `CC(=O)CCc1ccc(OC(C)=O)cc1`: the outcome was inactive. Take `CCO`: the result was inactive.

On to `CCCc1ccc(O)cc1`, for which the outcome was inactive. For the compound `CCC(C)C(C)=O` (stereo not given), the result was inactive. With `CC1=C(C(=O)O)N2C(=O)[C@@H](NC(=O)[C@H](N)c3ccccc3)[C@H]2SC1`, the result was inactive. For `CCCCCCCCCCCCCCC(=O)NC(CO)CCCCCCCCCCCCCC` (stereo not given), the outcome was inactive. As to `COC(=O)/C=C\C(=O)O`, the outcome was inactive.

For the compound `CSc1cnccn1`, the outcome was inactive. Take `COC(C)(OC)OC`: the outcome was inactive.

Turning to `CC(CO)(CO)CO`, the result was inactive.

`c1ccc2cnccc2c1`: the result was inactive. With `O=C(CN1CCNCC1)NC1CCCCC1`, the result was inactive. On to `CCCCCCCCCOC(=O)c1ccccc1C(=O)OCCCCCCCCC`, for which the result was inactive.

`CC1(C)CC(OC(=O)CCCCCCCCC(=O)OC2CC(C)(C)NC(C)(C)C2)CC(C)(C)N1`: the result was inactive. Take `CCCCOCC(C)O` (stereo not given): the result was inactive. As to `C=CCCCCCCCCC(=O)OCCCC`, the outcome was inactive. For `Cc1cc(C)c(C(=O)O)c(C)c1`, the outcome was inactive.

`N#CCC(=O)NN`: the result was inactive.

As to `Fc1ccccc1`, the result was inactive. The same measure, in the same setting: for `CC1OCCC1=O` (stereo not given) the value was “inactive”. The same measure, in the same setting: the result for `CCCCOC(=O)C(C)O` (stereo not given) reads “inactive”; that for `OCC1CCC(CO)CC1` (stereo not given), “inactive”. Consider `C/C(CC(C)C)=N\O`, for which the result was inactive. Regarding `CCO[Si](CC)(OCC)OCC`, the result was inactive. The same measure, in the same setting: the result for `COc1nc(N)nc2nc[nH]c12` reads “inactive”; that for `O=C1OCCO1`, “inactive”; that for `CCC(C)C(=O)OCCc1ccccc1` (stereo not given), “inactive”. For `Cc1ccc(N)cc1S(=O)(=O)O`, the result was inactive. Take `CC(C)COC(=O)c1ccccc1`: the outcome was inactive. With `COC(=O)c1ccccc1C(=O)O`, the result was inactive. Consider `O=C(NCN1CCOCC1)c1cnccn1`, for which the outcome was inactive. As to `O=C1CCCCO1`, the outcome was inactive.
